Screening data as filed in PubChem BioAssay.
Only some compounds are listed: those with a hit (about 19% of all), similar ones and a draw of the others.
HT1080 IDH1KD tx = kills HT-1080 cells with IDH1 knockdown; AID 686971; 360,000 compounds, 2% hits; Potency, µM (titrated, usually from 46.1 µM), actives largely listed as cytotoxic; HT-1080 IDH1 knockdown viability, ATP luminescence, 48 h
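Luminescent ATP read-out (CellTiter-Glo, 10 min at room temperature) after 48 h compound exposure at 37 °C gave viability of IDH1-knockdown HT-1080 cells. Activity was normalised to DMSO and cell-free wells, then fitted as concentration-response curves.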
DT40 TDP1 CPT = DT40-hTDP1 cell growth loss with CPT. chicken DT40 Tdp1-/-;hTDP1 cells + 20 nM CPT, ATP luminescence, 48 h. Potency, µM (top dose mostly 46.2 µM), most hits filed as inhibitors. 420,000 compounds, 12% hits. AID 686979; note: nearly all actives have a fitted effect of over 55% in size
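Chicken DT40 Tdp1-/- cells stably complemented with human TDP1 were seeded at 400 cells/well in medium containing 20 nM camptothecin, exposed to pin-transferred compounds, and grown at 37 °C for at least 48 hr. Viability was read as ATP luminescence.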
IL1B secr inh = inhibitors of inflammasome signaling (IL-1 beta secretion). activity change, % at 57.5 µM. THP-1 LPS/ATP IL-1B secretion, AlphaLISA, 16 h; active compounds read low. 360,000 compounds, 4.7% hits; in the data active = activity change below about -50%; inconclusive = mostly about -30% to -49%
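Secreted IL-1B measured by AlphaLISA bead assay after 16 h compound exposure of THP-1 cells; compounds (final up to 57.5 uM) added 1 h before LPS (250 ng/mL) and ATP (1.25 mM) stimulation; lower signal means less secretion.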
HT1080-NT tox = kills 2HG-producing HT-1080-NT fibrosarcoma cells. Potency, µM (top dose mostly 46.1 µM), usual class: cytotoxic. HT-1080-NT fibrosarcoma viability, CellTiter-Glo ATP luminescence, 48 h. 360,000 compounds, 1.6% hits;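 note: NT is the 2HG producing partner of a matched IDH1 knockdown line; nearly all actives have a fitted effect of over 55% in size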
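Toxicity toward the 2HG-producing NT line was scored as %Activity, normalised to DMSO and no-cell wells, from CellTiter-Glo luminescence after 48 hours' treatment.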
TDP1 cell noCPT = qHTS for Inhibitors of human tyrosyl-DNA phosphodiesterase 1 (TDP1): qHTS in cells in absence of CPT; DT40 Tdp1-/- hTDP1 cells, no CPT, ATP luminescence, 48 h; Potency, µM (series often up to 46.2 µM), actives largely listed as inhibitors; 420,000 compounds, 15% hits; note: nearly all actives have a fitted effect of over 55% in size
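Cells were dispensed at 400 per well, compounds added by pin tool, plates incubated ≥48 hr at 37 °C, then CellTiter-Glo added for 30 min at room temperature before luminescence reading. Line: DT40 Tdp1-/- complemented with hTDP1; camptothecin omitted.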
Each line names hits and unclear results; the compound was inactive in the other large screens. Unless noted, calls come from the whole dose curve; as a rule, active = well fitted curve in the direction sought with a large enough effect; inconclusive = small, poorly fitted or top-dose-only effect, or another doubt; inactive = no such curve, though single readings can be large; an effect the other way counts as inactive or inconclusive.

CCOc1ccc(-c2ccc3nnc(SCC(=O)NCC4CCCO4)n3n2)cc1 (stereo not drawn)	none
CSc1nnc(C)c(/C=C/NOCc2ccc(Cl)cc2)n1	none
c1cc(CN2CCCCC2)cc(OCCCNc2nc3ccccc3s2)c1	HT1080 IDH1KD tx inconclusive, DT40 TDP1 CPT 18µM, HT1080-NT tox inconclusive, TDP1 cell noCPT 12µM
Cc1cccc(-n2c(C)nc3cc(C(=O)NCCN4CCOCC4)ccc32)c1	none
COc1ccccc1C(=O)NC(=O)COC(=O)c1cccc(OC(F)F)c1	none
S=C(NCc1ccccn1)NN=Cc1ccccn1	HT1080 IDH1KD tx inconclusive, DT40 TDP1 CPT 0.15µM, TDP1 cell noCPT 0.15µM
CCN1C(c2ccccc2)=C(c2ccccc2)S/C1=C\C=C1/SC(=S)N(C)C1=O	HT1080 IDH1KD tx inconclusive, DT40 TDP1 CPT 13µM, HT1080-NT tox inconclusive, TDP1 cell noCPT 9.2µM
CCOC(=O)c1c(NC(=O)c2cc3nc(-c4ccccc4)cc(C(F)(F)F)n3n2)sc2c1CCC(C)C2 (stereo not drawn)	DT40 TDP1 CPT 23µM, TDP1 cell noCPT 18µM (no result: HT1080 IDH1KD tx, IL1B secr inh, HT1080-NT tox)
CCOc1ccc(NC(=O)CSc2nc3ccccc3nc2N2CC(C)OC(C)C2)cc1 (stereo not drawn)	DT40 TDP1 CPT 23µM, TDP1 cell noCPT 10µM
N#CC1=C(SCC(=O)NC2CCCCC2)NC(=O)CC1c1ccco1 (stereo not drawn)	DT40 TDP1 CPT inconclusive
CCc1ccc(CNc2ncc(-c3cccc(OC)c3)n2C)cc1	DT40 TDP1 CPT 4.1µM, TDP1 cell noCPT 4.1µM (no result: HT1080 IDH1KD tx, IL1B secr inh, HT1080-NT tox)
CC/C(O)=C1\C(=O)CCCC1=NCCc1c(C)[nH]c2ccc(C)cc12	DT40 TDP1 CPT inconclusive, TDP1 cell noCPT inconclusive
Cc1cc(C)cc(NS(=O)(=O)c2ccc3[nH]cc(C(=O)NCc4ccco4)c(=O)c3c2)c1	HT1080 IDH1KD tx 5.2µM, DT40 TDP1 CPT 12µM, IL1B secr inh -56, HT1080-NT tox 2.6µM, TDP1 cell noCPT 15µM
CCOC(=O)N(NC(=O)C(O)(C(C)C)C(C)C)c1ccccc1	none
COCCCN(Cc1cc(OC)c(OC)c(OC)c1)C(=S)Nc1cccc(SC)c1	DT40 TDP1 CPT 16µM, TDP1 cell noCPT 8.2µM
N#Cc1ccc(C(=O)NNC(=O)c2ccncc2)cc1	none
CCC(Oc1ccccc1OC)C(=O)N1CC(=O)Nc2ccccc21 (stereo not drawn)	none
CCc1ccccc1NC(=O)CCNS(=O)(=O)c1ccc2c(c1)CCN2C(=O)C1CC1	DT40 TDP1 CPT inconclusive, TDP1 cell noCPT 18µM (no result: HT1080 IDH1KD tx, IL1B secr inh, HT1080-NT tox)
COCCCNc1ncnc2ccc(C)cc12	DT40 TDP1 CPT 16µM, TDP1 cell noCPT 18µM
CCC(C(=O)Nc1cc(C)ccc1OC)n1nnc(C(=O)OC)c1C(=O)OC (stereo not drawn)	none (no result: HT1080 IDH1KD tx, IL1B secr inh, HT1080-NT tox)
ON=C1c2ccccc2-c2cc(Br)ccc21	DT40 TDP1 CPT 7.3µM, IL1B secr inh -52, TDP1 cell noCPT inconclusive
COc1ccccc1/C=C/c1nc2ccccc2[nH]1	DT40 TDP1 CPT inconclusive, TDP1 cell noCPT 14µM (no result: HT1080 IDH1KD tx, IL1B secr inh, HT1080-NT tox)
COCOc1cccc(CN2CCC2(C)C(=O)Nc2ccc3c(c2)OCO3)c1 (stereo not drawn)	DT40 TDP1 CPT inconclusive, TDP1 cell noCPT inconclusive
CCOc1ccc(-c2nc(CSCC(=O)NC3CC3)c(C)o2)cc1	DT40 TDP1 CPT inconclusive, TDP1 cell noCPT inconclusive
COCCn1c(SCC(=O)N2CCc3ccccc32)nc2c(c1=O)SC(C)C2 (stereo not drawn)	DT40 TDP1 CPT inconclusive, TDP1 cell noCPT inconclusive
Cc1ccccc1S(=O)(=O)N1CCN(c2ccc3c(c2)C2CC3CCN2C(=O)OCc2ccccc2)CC1 (stereo not drawn)	DT40 TDP1 CPT inconclusive, TDP1 cell noCPT 16.4µM
CCCCOc1cccc(NC(=O)c2cccc(C(=O)Nc3cccc(OCCCC)c3)c2)c1	DT40 TDP1 CPT 18.4µM, TDP1 cell noCPT 7.31µM (no result: HT1080 IDH1KD tx, IL1B secr inh, HT1080-NT tox)
CNC(=S)Nc1ccc2nc(C)oc2c1	none
COc1ccc(N2Cc3ccccc3C2=O)cc1	HT1080 IDH1KD tx inconclusive, DT40 TDP1 CPT inconclusive, HT1080-NT tox inconclusive, TDP1 cell noCPT inconclusive
COC(=O)[C@@H]1CCCN1Cc1ccc2c(c1)CN(Cc1coc3ccc(C)cc3c1=O)CCO2	TDP1 cell noCPT inconclusive (no result: HT1080 IDH1KD tx, IL1B secr inh, HT1080-NT tox)
CN(C)[C@@H](CO)c1nnc([C@H](CC(=O)O)NC(=O)C2CCNCC2)o1	DT40 TDP1 CPT 4.61µM
